This note sets out measurements from PubChem BioAssay AID1347165 (National Center for Advancing Translational Sciences (NCATS), 2019).

About 5,700 (2.6%) of roughly 220,000 compounds were called active. A call without a number means that no potency is given here. About 18% were inconclusive and are not listed. This is one part of a sample in which actives are shown more often than they occur. Calls come from the whole dose curve; as a rule, active = well fitted inhibition curve with a large enough effect; inconclusive = small, poorly fitted or top-dose-only effect; inactive = no such curve, though single readings can be large or run the other way.
Potency is the fitted concentration of half-maximal effect.

Lysine-specific demethylase 5B (Homo sapiens), sequence (Q9UGL1 whole entry, looked up): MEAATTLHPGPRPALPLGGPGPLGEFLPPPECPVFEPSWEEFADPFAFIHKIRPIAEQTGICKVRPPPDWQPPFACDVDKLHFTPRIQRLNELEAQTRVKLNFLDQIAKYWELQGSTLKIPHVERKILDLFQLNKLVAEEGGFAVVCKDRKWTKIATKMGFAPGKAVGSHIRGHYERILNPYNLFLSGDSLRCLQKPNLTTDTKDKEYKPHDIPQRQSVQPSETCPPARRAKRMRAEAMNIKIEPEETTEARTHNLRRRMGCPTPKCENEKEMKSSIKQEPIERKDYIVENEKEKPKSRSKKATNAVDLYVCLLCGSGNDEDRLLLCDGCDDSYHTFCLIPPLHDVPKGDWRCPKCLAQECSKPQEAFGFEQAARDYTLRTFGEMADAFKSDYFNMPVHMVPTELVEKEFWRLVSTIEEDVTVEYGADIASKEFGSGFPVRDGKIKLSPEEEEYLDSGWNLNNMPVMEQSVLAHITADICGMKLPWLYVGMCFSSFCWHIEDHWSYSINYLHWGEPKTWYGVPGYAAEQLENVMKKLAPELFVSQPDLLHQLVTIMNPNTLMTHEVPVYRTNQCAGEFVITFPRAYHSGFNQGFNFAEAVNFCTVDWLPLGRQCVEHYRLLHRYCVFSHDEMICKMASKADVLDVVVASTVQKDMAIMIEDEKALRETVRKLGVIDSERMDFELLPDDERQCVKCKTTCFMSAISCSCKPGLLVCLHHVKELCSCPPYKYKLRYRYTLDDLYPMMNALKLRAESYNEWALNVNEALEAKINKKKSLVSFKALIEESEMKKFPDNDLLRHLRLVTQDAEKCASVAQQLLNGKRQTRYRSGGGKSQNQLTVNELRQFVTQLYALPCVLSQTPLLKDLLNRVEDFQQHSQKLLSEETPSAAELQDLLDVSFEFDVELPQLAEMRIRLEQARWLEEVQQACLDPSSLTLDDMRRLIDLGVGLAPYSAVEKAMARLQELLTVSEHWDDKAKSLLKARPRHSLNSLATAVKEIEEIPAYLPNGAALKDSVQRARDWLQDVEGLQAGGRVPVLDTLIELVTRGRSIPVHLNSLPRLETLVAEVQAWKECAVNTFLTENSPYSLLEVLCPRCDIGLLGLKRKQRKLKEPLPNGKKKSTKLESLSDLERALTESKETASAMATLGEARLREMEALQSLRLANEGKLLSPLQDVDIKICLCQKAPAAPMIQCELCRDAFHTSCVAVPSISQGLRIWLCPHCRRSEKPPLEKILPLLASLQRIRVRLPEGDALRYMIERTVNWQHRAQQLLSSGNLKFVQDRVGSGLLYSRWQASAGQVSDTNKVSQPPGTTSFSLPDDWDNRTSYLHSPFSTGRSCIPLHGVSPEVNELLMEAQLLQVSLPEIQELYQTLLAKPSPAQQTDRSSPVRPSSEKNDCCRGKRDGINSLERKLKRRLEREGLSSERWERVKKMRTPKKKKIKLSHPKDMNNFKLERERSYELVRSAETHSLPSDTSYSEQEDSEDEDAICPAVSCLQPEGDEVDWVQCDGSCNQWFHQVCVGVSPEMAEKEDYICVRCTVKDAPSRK

This assay has as its target Lysine-specific demethylase 5B (Homo sapiens) (UniProt Q9UGL1). The assay is described as follows: Primary screen for KDM5B Histone Demethylases FDH-coupled qHTS. Note: nearly all actives have a fitted effect of over 70% in size. The note with it: FDH-coupled NADH fluorescence (FDH is formaldehyde dehydrogenase); series mostly up to 57.7 µM. An excerpt:
Assay Submitter (PI): Qin Yan, Ph.D. (Yale University) and Xiaodong Cheng, Ph.D. (MD Anderson) This project was funded as part of the NCI NEXT Program and Chemical Biology Consortium (CBC) The histone demethylases, KDM5A and KDM5B catalyze the demethylation of lysine 4 on histone H3 (H3K4me3/2). They are overexpressed in a variety of cancers and have been implicated in cancer cell growth, metastasis, drug resistance, and tumor growth. KDM5A is amplified and overexpressed in breast and gastric cancer; and is translocated in leukemia. While KDM5B is highly expressed in human mammary tumors and breast cancer cell lines, but not in normal adult breast tissue. Moreover, knockdown of KDM5B leads to upregulation of tumor suppressor genes, including BRCA1. The goal of this project is to employ qHTS to identify selective small molecule inhibitors of KDM5A/B demethylase activity to better understand the role of KDM5 in cancer and to develop novel therapies. We employed an FDH-coupled assay previously reported by Sakurai et al. to monitor in vitro KDM5 demethylase activity. Compounds showing dose response inhibition are re-acquired, validated, and tested for non-specific interference with the formaldehyde dehydrogenase (FDH) counterscreen. True inhibitors are validated using an AlphaLisa secondary screen, which employs an H3K4(me2-1)-specific antibody to monitor demethylation of a biotin-tagged H3K4(me3) peptide substrate. Inhibitors are profiled against KDM4A and KDM6A AlphaLisa counterscreens to determine level of demethylase specificity; and against the TruHits counterscreen to eliminate non-specific inhibitory activity on the AlphaLISA detection method. Selective inhibitors identified from the primary and secondary screening are tested in cells using immunofluorescence to monitor global H3K4 tri-methylation as a measure of KDM5A/B inhibition. Early Translation Branch (ETB) National Center for Advancing Translational Sciences (NCATS), Rockville, MD National Institute of Health (NIH), Bethesda, Maryland [1] Sakurai, M et al. A miniaturized screen for inhibitors of Jumonji histone demethylases. Mol Biosyst. 2010 Feb;6(2):357-64. doi: 10.1039/b912993f. Epub 2009 Oct 8.
Materials: 1536-well Black, solid bottom, medium binding assay plate is purchased from Greiner Bio-one. The enzymes (KDM5B) and substrate (H3K4me3/2) are provided by the principal investigators. The buffer for this assay is composed of 50mM HEPES at pH 7.5 with 0.01% Tween-20. FDH coupled Demethylase qHTS protocol: Three microliter enzyme mix (buffer + 200nM KDM5BDeltaAP final concentration) is dispensed into the assay plate using the BioRAPTR Flying Reagent Dispenser (FRD; […]). Compound (at various final concentration) and control solution is pin transferred to the assay plate using the Kalypsys 1536-pin tool apparatus. The assay plate is incubated for 10 min at room temperature followed by addition of 1uL substrate mix (buffer + 100uM ascorbic acid, 50uM ferrous ammonium sulfate, 12.5uM H3K4Me3, 25uM a-ketoglutarate, 0.25 mM NAD+, 0.25 U/mL formaldehyde dehydrogenase using the FRD yielding a total reaction volume of 4 uL. Initial fluorescence (Read1) is detected using the PerkinElmer ViewLux plate reader equipped with 340 nm excitation and 450 nm emission filters. The final fluorescence (Read2) signal is obtained after 30 min of room temperature incubation. Delta RFU is calculated (Read2 - Read1) and is used to generated dose response curves.
(In qHTS, concentration-response curves come from the screen itself.)
As to `CC1(C)CC(=O)C2=C(C1)OC(N)=C(C#N)C2c1ccc(C(F)(F)F)cc1` (centres undefined), the Potency entry is “inactive”. For `COc1nccnc1NC1CCN(C(=O)NCc2ccccc2)CC1`, the Potency was 28.2 µM (active). Under `COc1ccccc1CC(=O)N1CCc2c(nc3cc(-c4ccccc4Cl)[nH]n3c2=O)C1` stands “inactive”; under `N#Cc1cccnc1-c1cccc(C(=O)O)c1`, “inactive”; under `COc1cc(/C=C(\C#N)C(=O)C(C)(C)C)ccc1OCc1c(Cl)cccc1Cl`, “inactive”.

On to `Cc1cn2nc(C(=O)NCC(C)c3ccccc3)cc2c(N2CCCC2)n1` (centres undefined), for which the Potency result was “inactive”.

Take `O=C(NCc1ccnc2[nH]ccc12)c1ccccn1`: the Potency result was “inactive”.

For `CCn1cnnc1CC1CCN(C(=O)c2cc(-c3ccc(F)cc3)nc3ccccc23)CC1`, the Potency was 22.4 µM (active).

Turning to `Cc1[nH]c2ccccc2c1C(=O)C(=O)NC1CCS(=O)(=O)C1` (centres undefined), the Potency entry was “inactive”.

With `O=C1CCC(C(=O)NCc2ccc(-c3cnc4c(Oc5ccccc5)nccn34)cc2)N1` (centres undefined), the Potency was 35.5 µM (active). With `CC1CNC(C)(C)C(O)C1` (centres undefined) the entry was “inactive”; with `O=C1CC(c2ccc(C(F)(F)F)cc2)c2sc(C(=O)O)c(-c3ccccc3)c2N1` (centres undefined), “inactive”. Consider `CCCn1nc(C(=O)OCc2nc(-c3cccc(OC)c3)no2)c2ccccc2c1=O`, for which the Potency result is “inactive”. As to `Cc1ccc(-c2cc(N3CCCN(C(=O)c4nn(C)c5ccccc45)CC3)n[nH]2)cc1C`, the Potency entry was “inactive”.

Take `CCOc1ccccc1NC(=O)Cc1c(C)[nH]n(-c2nc(-c3ccccc3)cs2)c1=O`: the Potency entry is “inactive”. In the case of `Oc1c(-c2ccccc2)nc2sc3c(c2c1-c1ccccc1)CCCC3`, the Potency result is “inactive”. As for `Cc1cc2c(s1)CCCCCCCCCC/C2=N\Nc1ccc([N+](=O)[O-])cc1`, the Potency entry was “inactive”. Under `Cc1cn2nc(C(=O)NCc3ccc(F)cc3)cc2c(N2CCCC2)n1` stands 25.1 µM (active); under `Cc1ccc(-n2c(SC(C)C(=O)c3ccc(F)c(F)c3)nnc2N2CCOCC2)cc1` (centres undefined), “inactive”; under `COc1nc2ccccc2nc1N1CCC(C(=O)NCc2ccccc2)CC1`, “inactive”. Consider `COC(=O)CC(NC(=O)c1nn(C)c(=O)c2ccccc12)c1ccccc1` (centres undefined), for which the Potency entry is “inactive”. Under `COc1ccc(N2CC(c3noc(-c4cc(OC)c(OC)c(OC)c4)n3)CC2=O)cc1` (centres undefined) stands “inactive”; under `O=C(Cc1ccc(Cl)cc1)N1CCc2c(nc3cc[nH]n3c2=O)C1`, 31.6 µM (active). With `O=C(NCCc1nc2ccccc2[nH]1)c1ccc(N2CCCN(Cc3ccccc3)C2=O)cc1` the entry was “inactive”. Under `CN(C)c1ncccc1CNC(=O)Cc1ccccc1F` stands “inactive”; under `COc1ccc2c(CC(=O)N3CCc4cc(OC)c(OC)cc4C3)coc2c1`, “inactive”; under `CC(C)c1nc2c(c(-c3ccc(Cl)cc3)n1)CN(C(=O)c1ccccc1)CC2`, “inactive”. Take `O=C(c1cccc(Br)c1)N1CCN(C2=NS(=O)(=O)c3ccccc32)CC1`: the Potency result is “inactive”. In the case of `Cc1nc(-c2cn(C3CCCN(C(=O)c4cc(F)ccc4F)C3)nn2)no1` (centres undefined), the Potency entry is “inactive”. Take `NC(=O)c1cccc(-c2ncc3c(n2)OCCN(Cc2ccccc2)C3=O)c1`: the Potency entry is “inactive”. Turning to `CSc1ccc(-c2ccc(C=O)cc2)cc1`, the Potency was 10 µM (active).

As for `CC(c1nc2ccccc2s1)N(C)C(=O)c1cccc(S(=O)(=O)Nc2ccc(Cl)cc2)c1` (centres undefined), the Potency entry is “inactive”.

On to `O=C(Cc1cccc(F)c1)NC1CCC(c2ccccc2)CC1` (centres undefined), for which the Potency entry was “inactive”. Under `COc1ccc(NC(=O)Cc2c(C)c3ccc(O)cc3oc2=O)cc1` stands “inactive”; under `CC(C)NC(NC(=O)c1ccc(C(C)(C)C)cc1)C(Cl)(Cl)Cl` (centres undefined), “inactive”; under `O=c1oc2ccccc2cc1-c1nc(-c2ccc(F)cc2)no1`, “inactive”.

For the compound `O=C(NC1CCCCC1)N1CCCCCC1c1nc(-c2cccnc2)no1` (centres undefined), the Potency entry is “inactive”.

For `O=C(c1cccc(C(F)(F)F)c1)N1CCC2(CC1)CC(O)CCO2` (centres undefined), the Potency entry is “inactive”. Take `CCOc1cccc(CC(=O)N2CCc3c([nH]c4ccccc34)C2c2ccc(F)cc2)c1OCC` (centres undefined): the Potency result was “inactive”.

For `O=C(NCc1cccnc1)c1ccc2c(c1)n(Cc1ccc(F)cc1)c(=O)c1ccnn12`, the Potency is 25.1 µM (active).

`CCCNC(=S)NNC(=O)CCC`: the Potency result is “inactive”. Under `CN(C)CCN(C)c1ccc(-c2nc(-c3ccccc3F)no2)cn1` stands 28.2 µM (active); under `CCOc1ccc(CC(=O)N2CCC(C3CCN(C(=O)NC)CC3)C2)cc1` (centres undefined), “inactive”; under `COc1ccc(CC(=O)NC(CCSC)c2nc3ccccc3[nH]2)cc1` (centres undefined), “inactive”. Consider `CC(C)NC(=S)N/N=C1\CCc2ccccc21`, for which the Potency entry is “inactive”. Under `CCC(C)NC(=O)c1ccc(NC(=O)CC2SC(N3CCCCC3)=NC2=O)cc1` (centres undefined) stands “inactive”. Consider `O=C(NC1CCCCC1)c1cc(C2CC2)on1`, for which the Potency result was “inactive”. Under `COc1cccc(-c2nc3ccc(-c4ccc5c(c4)OCO5)cc3o2)c1OC` stands “inactive”; under `Cc1cc(C)n(CCC(=O)N[C@@H]2CN(S(C)(=O)=O)C[C@H]2CN(C)C)n1`, “inactive”; under `Cc1nn(-c2ccccc2)c(C)c1[C@@H]1C=C[C@@H](NC(=O)c2ccc3c(c2)OCO3)C1`, “inactive”. With `CC(C)NC(=O)N1Cc2[nH]cnc2C[C@H]1c1nc(-c2ccc(Cl)cc2)no1` the figure was 31.6 µM (active); with `CCCCN1C(=O)NC(c2ccc(OC)cc2)C2=C1COC2=O` (centres undefined), “inactive”. With `COc1ccccc1C(=O)Nc1ccnn1C1CCN(Cc2cnn(C)c2)CC1` the entry was “inactive”; with `COc1cccc(-c2ccc(F)c(C(N)=O)c2)c1OC`, “inactive”; with `Cn1c(SCc2ccc(F)cc2)nnc1-c1ccncc1`, “inactive”.

For the compound `COc1ccc(C(=O)N[C@H](C(=O)NCc2ccccc2)C(C)C)cc1`, the Potency result was “inactive”. Regarding `O=C(Nc1ccc(C(=O)N2CCOCC2)cc1)Nc1cccc(C(F)(F)F)c1`, the Potency result is “inactive”. With `O=C(O)CC1C(=O)NCCN1Cc1ccc(Cl)c(F)c1` (centres undefined) the entry was “inactive”; with `Cc1ccc(-c2nnc3ccc(-c4ccoc4)nn23)nc1`, 31.6 µM (active).

Turning to `Cc1ccc(N2CCN(C(=O)CCc3c(C)nc4c(c3C)c(=O)n(C)c(=O)n4C)CC2)c(C)c1`, the Potency entry was “inactive”. Under `O=C(OCc1nc2ccccc2o1)c1ccccc1Br` stands “inactive”; under `Cc1cc(N)n(CC(=O)N[C@@H]2COCC[C@@H]2OCc2c(C)noc2C)n1`, “inactive”. Under `Cc1[nH]c2ccccc2c1C(=O)COc1ccc(C(N)=O)cc1` stands “inactive”; under `CCn1c(=O)c2ccnn2c2ccc(C(=O)NC3CCCCC3)cc21`, 25.1 µM (active); under `COC(=O)c1sccc1S(=O)(=O)Nc1ccc(OC)cc1`, “inactive”.

For the compound `CSc1ccc(CNC(=O)c2noc(-c3ccc(C)cc3)n2)cc1`, the Potency result was “inactive”. `O=C(c1cccc(Cl)c1)N1CCc2nc(C3CC3)nc(-c3ccc(Cl)cc3)c2C1`: the Potency result was “inactive”.

As for `CCOC(=O)C(NC(=O)/C=C/c1c(Cl)cccc1Cl)C(=O)OCC`, the Potency result is “inactive”.

Regarding `Cc1noc(-c2cccn3c(CNC(=O)CCc4ccccc4)nnc23)n1`, the Potency was 22.4 µM (active).
